Experimental data taken from PubChem BioAssay (NCATS).
The source made the active and inactive calls. Calls come from the whole dose curve; as a rule, active = well fitted activation curve with a large enough effect; inconclusive = small, poorly fitted or top-dose-only effect; inactive = no such curve, though single readings can be large or run the other way.

What follows are compounds tested against Cytochrome P450 3A4 (Homo sapiens) (UniProt P08684) (assay: qHTS Assay for Activators of Cytochrome P450 3A4 (AID 885; note: nearly all actives have a fitted effect of over 65% in size)). Details: recombinant CYP3A4, Luciferin-PPXE luminescence, 60 min; series mostly up to 57.1 µM.
Cytochrome P450 3A4 (Homo sapiens), sequence (P08684 whole entry, looked up): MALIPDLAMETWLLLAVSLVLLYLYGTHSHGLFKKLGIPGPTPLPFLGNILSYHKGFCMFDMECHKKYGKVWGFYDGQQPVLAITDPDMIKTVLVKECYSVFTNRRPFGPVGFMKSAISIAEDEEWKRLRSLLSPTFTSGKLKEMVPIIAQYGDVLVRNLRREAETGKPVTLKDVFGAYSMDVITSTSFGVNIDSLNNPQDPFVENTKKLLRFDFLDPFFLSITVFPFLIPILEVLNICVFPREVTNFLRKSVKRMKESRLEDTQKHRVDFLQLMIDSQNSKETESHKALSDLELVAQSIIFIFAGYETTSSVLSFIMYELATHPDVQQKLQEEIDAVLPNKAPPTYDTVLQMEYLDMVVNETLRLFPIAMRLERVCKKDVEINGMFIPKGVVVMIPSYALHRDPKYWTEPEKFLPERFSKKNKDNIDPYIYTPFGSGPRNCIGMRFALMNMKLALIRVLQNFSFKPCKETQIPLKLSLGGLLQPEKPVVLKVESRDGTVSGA
Method in brief: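 Human CYP3A4 dealkylates Luciferin-PPXE to luciferin, which luciferase detection converts to light. Substrate was at its KM (25uM), buffer 200mM KPO4, reaction 60 min at RT.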

Potency, inactive:
CCC1=C2CC[C@H]3C(=O)N(C)C(=O)[C@H]3[C@H]2[C@@]2(C)C(=O)N(CC(=O)OC)C(=O)N2C1=O, CN1C[C@@H]2C(c3ccc(Cl)nc3)C3(c4ccc(C#N)cc4)CC2(C3)[C@H]1c1ccccc1 (stereo not given in full), COC(=O)c1cccc(C23CC4(C2)[C@H](CN(Cc2ccc(C(F)(F)F)cc2)[C@@H]4c2ccccc2)C3c2ccccc2)c1 (stereo not given in full), CCC1=C2CC[C@H]3C(=O)NC(=O)[C@H]3[C@H]2[C@@]2(Cc3ccccc3)C(=NCC(=O)OC)OC(=O)N2C1=O, COC(=O)[C@@H]1C[C@@H]2CC[C@@H](O)C[C@@H]2N1Cc1ccc(N2CCN(C)CC2)cc1

Activity change, positive = activation, inactive:
CO[C@@H]1/C=C\CC(=O)N[C@@H](C)C(=O)OC[C@@H](OC)[C@H](C)/C=C\CC(=O)OC[C@H]1C -36.7% [at 11.4 µM], COc1ccc(COC(=O)N/N=C2/C[C@@H](O)[C@@H](O)[C@@H]3[C@H]4C(=O)N(c5ccc(F)cc5F)C(=O)[C@@H]4CC[C@@H]23)cc1 -42.8% [at 11.4 µM], CCc1cc2c(nc1CC)CCN(CC/C(C)=N/OC[C@@H](C)[C@H](OCc1ccccc1)C(C)C)C2 -34.8% [at 11.4 µM], COC(=O)C/C=C\[C@@H](C)[C@@H](/C=N\OC[C@@H](C)[C@H](OCc1ccccc1)C(C)C)OC -33% [at 11.4 µM], CO[C@H]1COC(=O)[C@H](C)COC(=O)[C@@H](Cc2ccccc2)NC(=O)C/C=C\[C@H]1C -39.6% [at 11.4 µM]
